# Measured values from the supplement of paper PMC10849652.
# The full data set covers some 7,900 targets. This sample favours those with a hit. About 0.6% of all pairs of compound and target were hits. Values without a mark were called inactive.
# Experiments:
# Assay in all cases: log2 fold change, soluble protein after heating vs DMSO (PISA); higher = thermal stabilisation; K562 cells, 10 uM, 30 min; active = over 0.2 and 3.5 SD of the protein, either way, in both replicates (recomputed)
# IRAK-1-4 Inhibitor I = compound: C1COCCN1CCN2C3=CC=CC=C3N=C2NC(=O)C4=CC(=CC=C4)[N+](=O)[O-] [IRAK-1-4 Inhibitor I]
# Outline: (§1)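 Soluble protein was quantified by TMTpro 16plex LC-MS/MS after channel sums were equalised. It was obtained as the supernatant after 21,000xg for 90 min from pooled aliquots of K562 cells (2×10^6 cells/mL, 10 μM compound, 30 min) heated for 3 min across 48°C-58°C and extracted in PBS with 0.5% NP-40 at 4°C. Thermal stability values are relative to control samples and come from duplicates. They are given as log2 fold changes.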
# ibrutinib = compound: C=CC(=O)N1CCC[C@@H](n2nc(-c3ccc(Oc4ccccc4)cc3)c3c(N)ncnc32)C1 [ibrutinib]
# Outline: as §1
# [1] = compound: CC(=O)c1cnc2ccc(-c3cc(Cl)c(O)c(Cl)c3)nc2c1N[C@H]1CC[C@H](CN(C)C)CC1
# Outline: as §1
# ralimetinib = compound: CC(C)(C)Cn1c(N)nc2ccc(-c3[nH]c(C(C)(C)C)nc3-c3ccc(F)cc3)nc21 [ralimetinib]
# Outline: as §1
# [2] = compound: CC(C)(O)CC(=O)NCCn1ccc2ncnc(Nc3ccc(Oc4cccc(C(F)(F)F)c4)c(Cl)c3)c21
# Outline: as §1
# [3] = compound: CC(C)C1=C2N=C(C=C(N2N=C1)NCC3=CC=CC=C3)NCCCCCCN
# Outline: as §1
# [4] = compound: CC(C)C[C@@H](C=O)NC(=O)[C@H](CC(C)C)NC(=O)[C@H](CC(C)C)NC(=O)OCc1ccccc1
# Outline: as §1
# pinometostat = compound: CC(C)N(C[C@H]1O[C@@H](n2cnc3c(N)ncnc32)[C@H](O)[C@@H]1O)[C@H]1C[C@@H](CCc2nc3cc(C(C)(C)C)ccc3[nH]2)C1 [pinometostat]
# Outline: as §1
# [5] = compound: CC1=C(C(CC(=O)N1)C2=CC=C(C=C2)C(F)(F)F)C(=O)NC3=C(C=C4C(=C3)C=NN4)F
# Outline: as §1
# [6] = compound: CC1=C(C2=C(C=C1)C(=O)C3=CC=CC=C3N2CCCN)C
# Outline: as §1
# [7] = compound: CC1=C(C=C(C=C1)NC(=O)C2=CC(=CC=C2)C(C)(C)C#N)NC3=CC4=C(C=C3)N=CN(C4=O)C
# Outline: as §1
# [8] = compound: CC1=C(C=C(C=C1)NC(=O)C2=CC(=CC=C2)N(C)C)NC(=O)C3=CC=C(C=C3)O
# Outline: as §1
# [9] = compound: CC1=CC=C(C=C1)SC2=C3C=C(SC3=CN=C2)C(=O)N
# Outline: as §1
# [10] = compound: CC1=NC(=CC=C1)C2=C(N=C(N2)C(C)(C)C)C3=CC4=NC=CN=C4C=C3
# Outline: as §1
# Nexturastat A = compound: CCCCN(Cc1ccc(C(=O)NO)cc1)C(=O)Nc1ccccc1 [Nexturastat A]
# Outline: as §1
# vemurafenib = compound: CCCS(=O)(=O)Nc1ccc(F)c(C(=O)c2c[nH]c3ncc(-c4ccc(Cl)cc4)cc23)c1F [vemurafenib]
# Outline: as §1
# [11] = compound: CCCS(=O)(=O)Nc1ccc(F)c(C(=O)c2c[nH]c3ncc(Cl)cc23)c1F
# Outline: as §1
# [12] = compound: CCCc1cc(C)[nH]c(=O)c1CNC(=O)c1cc(-c2ccnc(N3CCN(C)CC3)c2)cc2c1cnn2C(C)C
# Outline: as §1
# givinostat = compound: CCN(CC)Cc1ccc2cc(COC(=O)Nc3ccc(C(=O)NO)cc3)ccc2c1 [givinostat]
# Outline: as §1
# barasertib = compound: CCN(CCCOc1ccc2c(Nc3cc(CC(=O)Nc4cccc(F)c4)[nH]n3)ncnc2c1)CCOP(=O)(O)O [barasertib]
# Outline: as §1
# UniProt P0C0S5, sequence (P0C0S5 whole entry, looked up): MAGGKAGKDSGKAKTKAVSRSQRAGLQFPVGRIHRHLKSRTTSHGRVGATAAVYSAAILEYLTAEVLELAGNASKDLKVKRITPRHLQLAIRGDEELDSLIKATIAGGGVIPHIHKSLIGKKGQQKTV
# UniProt P29083, sequence (P29083 whole entry, looked up): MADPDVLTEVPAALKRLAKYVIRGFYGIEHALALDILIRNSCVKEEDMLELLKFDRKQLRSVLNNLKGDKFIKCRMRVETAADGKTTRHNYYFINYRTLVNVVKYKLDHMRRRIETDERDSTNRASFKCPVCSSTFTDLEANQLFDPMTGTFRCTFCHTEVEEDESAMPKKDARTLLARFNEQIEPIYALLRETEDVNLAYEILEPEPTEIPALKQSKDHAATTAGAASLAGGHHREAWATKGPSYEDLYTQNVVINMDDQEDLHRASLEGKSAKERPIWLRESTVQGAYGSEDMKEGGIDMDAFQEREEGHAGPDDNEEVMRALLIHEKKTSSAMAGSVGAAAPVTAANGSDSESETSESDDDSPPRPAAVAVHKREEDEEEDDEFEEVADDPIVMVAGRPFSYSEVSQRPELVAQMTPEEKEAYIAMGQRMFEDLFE
# UniProt Q9Y6M1, sequence (Q9Y6M1 whole entry, looked up): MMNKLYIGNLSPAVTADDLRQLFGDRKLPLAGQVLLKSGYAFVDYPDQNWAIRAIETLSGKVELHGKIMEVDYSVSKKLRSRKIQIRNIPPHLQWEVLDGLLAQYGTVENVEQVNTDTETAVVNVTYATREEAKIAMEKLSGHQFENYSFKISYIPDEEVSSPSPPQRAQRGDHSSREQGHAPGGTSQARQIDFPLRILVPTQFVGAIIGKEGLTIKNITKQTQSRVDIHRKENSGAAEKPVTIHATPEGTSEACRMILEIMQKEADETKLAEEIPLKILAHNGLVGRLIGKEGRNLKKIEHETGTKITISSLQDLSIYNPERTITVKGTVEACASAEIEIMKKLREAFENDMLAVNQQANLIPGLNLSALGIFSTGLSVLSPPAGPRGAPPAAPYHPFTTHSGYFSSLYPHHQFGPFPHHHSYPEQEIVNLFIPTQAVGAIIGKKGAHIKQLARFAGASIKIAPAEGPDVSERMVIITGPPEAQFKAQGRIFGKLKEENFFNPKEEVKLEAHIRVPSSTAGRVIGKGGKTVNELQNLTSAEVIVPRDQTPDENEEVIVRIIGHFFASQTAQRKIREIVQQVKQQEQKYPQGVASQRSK
# UniProt Q9UJY4, sequence (Q9UJY4 whole entry, looked up): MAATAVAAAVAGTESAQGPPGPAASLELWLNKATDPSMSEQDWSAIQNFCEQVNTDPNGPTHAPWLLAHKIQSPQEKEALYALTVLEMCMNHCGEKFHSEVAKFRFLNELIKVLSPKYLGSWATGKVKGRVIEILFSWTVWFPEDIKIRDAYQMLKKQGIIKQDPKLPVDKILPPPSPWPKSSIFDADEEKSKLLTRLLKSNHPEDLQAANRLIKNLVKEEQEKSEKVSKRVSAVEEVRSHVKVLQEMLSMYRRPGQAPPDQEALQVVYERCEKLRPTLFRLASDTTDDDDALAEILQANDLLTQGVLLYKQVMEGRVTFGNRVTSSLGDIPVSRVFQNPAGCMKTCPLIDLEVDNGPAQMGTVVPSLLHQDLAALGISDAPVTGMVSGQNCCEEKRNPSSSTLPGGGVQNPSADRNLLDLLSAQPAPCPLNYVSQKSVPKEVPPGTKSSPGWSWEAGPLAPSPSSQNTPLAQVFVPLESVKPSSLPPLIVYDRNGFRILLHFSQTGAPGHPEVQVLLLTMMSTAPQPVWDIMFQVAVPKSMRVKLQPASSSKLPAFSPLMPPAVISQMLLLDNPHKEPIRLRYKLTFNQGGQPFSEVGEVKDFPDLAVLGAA
# UniProt P49841, sequence (P49841 whole entry, looked up): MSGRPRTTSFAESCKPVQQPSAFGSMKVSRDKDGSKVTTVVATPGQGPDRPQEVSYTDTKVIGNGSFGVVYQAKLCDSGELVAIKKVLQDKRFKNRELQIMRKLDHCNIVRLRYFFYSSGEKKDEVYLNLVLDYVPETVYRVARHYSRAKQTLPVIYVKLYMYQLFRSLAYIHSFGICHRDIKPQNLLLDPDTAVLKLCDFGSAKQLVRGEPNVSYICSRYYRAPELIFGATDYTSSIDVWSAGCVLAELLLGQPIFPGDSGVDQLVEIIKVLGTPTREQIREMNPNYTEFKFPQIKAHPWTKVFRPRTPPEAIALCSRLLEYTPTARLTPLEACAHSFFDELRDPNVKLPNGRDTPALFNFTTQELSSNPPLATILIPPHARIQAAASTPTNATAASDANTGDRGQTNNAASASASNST
# UniProt P0CL80, sequence (P0CL80 whole entry, looked up): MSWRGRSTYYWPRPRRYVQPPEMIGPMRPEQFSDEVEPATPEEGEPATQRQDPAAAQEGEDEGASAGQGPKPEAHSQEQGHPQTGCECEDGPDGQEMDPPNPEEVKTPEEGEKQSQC
# UniProt P85037, sequence (P85037 whole entry, looked up): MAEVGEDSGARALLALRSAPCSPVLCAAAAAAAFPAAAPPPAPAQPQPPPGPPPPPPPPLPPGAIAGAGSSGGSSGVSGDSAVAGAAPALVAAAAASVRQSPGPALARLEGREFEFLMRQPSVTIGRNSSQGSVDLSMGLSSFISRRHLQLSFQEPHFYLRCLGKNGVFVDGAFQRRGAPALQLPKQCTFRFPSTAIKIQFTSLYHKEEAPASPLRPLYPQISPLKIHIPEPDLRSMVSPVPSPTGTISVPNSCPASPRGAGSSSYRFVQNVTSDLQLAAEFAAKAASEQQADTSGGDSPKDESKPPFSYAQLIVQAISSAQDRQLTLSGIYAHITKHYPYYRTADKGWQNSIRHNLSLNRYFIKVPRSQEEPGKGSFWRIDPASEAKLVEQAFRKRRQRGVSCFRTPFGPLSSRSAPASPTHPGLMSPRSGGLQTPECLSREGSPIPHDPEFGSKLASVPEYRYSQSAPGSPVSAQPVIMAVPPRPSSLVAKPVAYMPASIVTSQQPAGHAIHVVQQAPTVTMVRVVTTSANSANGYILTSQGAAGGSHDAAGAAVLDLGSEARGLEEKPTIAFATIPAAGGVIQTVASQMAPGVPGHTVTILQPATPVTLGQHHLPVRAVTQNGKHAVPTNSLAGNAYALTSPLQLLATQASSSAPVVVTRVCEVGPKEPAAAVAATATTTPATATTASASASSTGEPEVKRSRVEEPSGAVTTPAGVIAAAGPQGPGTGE
Target,log2 fold change (IRAK-1-4 Inhibitor I),log2 fold change (ibrutinib),log2 fold change [1],log2 fold change (ralimetinib),log2 fold change [2],log2 fold change [3],log2 fold change [4],log2 fold change (pinometostat),log2 fold change [5],log2 fold change [6],log2 fold change [7],log2 fold change [8],log2 fold change [9],log2 fold change [10],log2 fold change (Nexturastat A),log2 fold change (vemurafenib),log2 fold change [11],log2 fold change [12],log2 fold change (givinostat),log2 fold change (barasertib)
GGA2 (UniProt Q9UJY4),0.007,-0.05,-0.006,-0.153,-0.048,-0.169,0.068,-0.038,-0.04,0.032,-0.015,0.033,-0.047,0.06,0.582 (active),0.053,0.017,-0.059,-0.03,0.051
FOXK1 (UniProt P85037),0.046,0.121,-1.03 (active),-0.027,0.015,0.111,0.052,-0.002,-0.05,0.154,0.323,-0.01,-0.362,-0.063,-0.091,0.097,0.182,-0.129,-0.025,-0.221
GAGE12F (UniProt P0CL80),0.045,0.025,0.037,-0.038,0.02,0.015,0.019,-0.06,0.004,0.128,-0.005,-0.035,0.006,0.061,0.036,0.019,-0.018,-0.031,-0.076,0.01
IGF2BP2 (UniProt Q9Y6M1),-0.168,0.048,-0.011,0.209,0.037,-0.249,0.106,0.477,0.087,-0.054,0.009,-0.001,-0.008,-0.094,0.383,0.065,0,-0.011,0.153,-0.041
GSK3B isoform 2 (UniProt P49841),0.017,0.019,0.144,-0.005,-0.07,0.004,-0.031,-0.022,-0.008,-0.017,0.015,-0.022,0.044,0.034,0.003,-0.008,-0.018,-0.066,-0.07,-0.017
GTF2E1 (UniProt P29083),-0.048,-0.06,-0.051,-0.018,-0.178,-0.147,0.016,-0.046,0.003,-0.007,-0.005,-0.057,0.011,0.115,0.024,0.05,0.082,-0.006,0.091,0.166
H2AZ1 (UniProt P0C0S5),-0.115,0.087,-0.125,0.247,0.031,-0.022,0.244,0.268,0.022,1.74 (active),-0.051,0,-0.174,-0.01,0.75 (active),-0.209,0.233,0.074,0.454,-0.083
